# Source: PubChem BioAssay
# Values joined by “and” are separate entries in the source; they are usually repeats but may differ in a detail not shown here. Equal entries are not always repeated. Active and inactive are the calls of the source.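 Rule for the calls, unless noted: active = thallium flux through the channel raised or lowered by more than 3 SD from vehicle-only wells, actives on both sides; inactive = the rest.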
# Columns and labels:
# [1] = polyglutamine-triggered caspase-3 activation inhibitors, cell-based (AID 1583); settings: polyglutamine-induced caspase-3 activation, cell assay; stronger effect = higher value;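 tested at 10 µM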
# [2] = suppressors of polyQ aggregation in yeast, 75Q-TubU reporter (AID 1593); settings: Yeast 75Q polyglutamine aggregation reporter
# [3] = inhibitors of mitochondrial cytochrome c release, biochemical, purified mitochondria (AID 1603); settings: stronger effect = lower value;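 note: mouse liver mitochondria challenged with calcium chloride; signal normalized to the plate average as 100%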
# [4] = inhibitors of polyQ protein aggregation (AID 1604); settings: polyglutamine-induced protein aggregation inhibition assay; stronger effect = higher value; tested at 2.5 µM
# [5] = enhancers of glutamate uptake in motor neurons, MN-1 cell line (AID 1612); settings: MN-1 motor neuron cells, stronger effect = higher value;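 note: tested at 1 µM final; 0% = mean of DMSO vehicle wells on each plate; positive means more glutamate uptake than control and negative means less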
# [6] = Cy5 fluorescence interference with SSB-bound oligo, artefact control for HCV NS3 helicase inhibitor project, biochemical, NIH Clinical Collection, E. coli SSB (AID 743268; call rule not given here)
# [7] = tested on: Hepatitis C virus NS3 helicase; assay: HCV NS3 helicase inhibitors, primary screen, biochemical, fluorescence polarization, NIH Clinical Collection (AID 743270; call rule not given here); settings: NS3 helicase binding to Cy5-dT15 DNA, stronger effect = higher value, concentration not given here
# [8] = biological target: Single-stranded DNA-binding protein (Escherichia coli (strain K12)) (UniProt P0AGE0); assay: E. coli SSB displacement from DNA, counter-screen for HCV NS3 helicase inhibitor project, biochemical, fluorescence polarization, NIH Clinical Collection (AID 743271; in the data active = inhibition above about 28%); settings: stronger effect = higher value, concentration not given here
# [9] = fluorescence interference in NS3h assay format, artefact control for HCV NS3 helicase inhibitor project, biochemical, NIH Clinical Collection (AID 743272; call rule not given here;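 note: HCV NS3 helicase with a Cy5 labelled single stranded DNA probe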); settings: fluorescence interference counterscreen, stronger effect = lower value
# [10] = viability rescue of complex I mutant cybrids, primary screen, cell-based, galactose medium, ATP luminescence (AID 1645843;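 active = z-score of at least 1.8 in each of two replicates, scored against plate mean and spread of sample wells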;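 note: positive z means more ATP and so rescue of galactose-driven cybrid death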); settings: complex I mutant cybrid cells, 72 h, stronger effect = higher value
# F380Y/beta4 = assay: modulators of BK channel variants, profiling panel, selectivity assay, cell-based, U2OS BacMam, thallium flux, beta subunits (AID 1259406); settings: at 30 µM;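 note: initial slope of Thallos dye fluorescence rise after thallium is added; log ratio against the mean of 0.3% DMSO vehicle wells on the same plate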
# [11] = biological target: Calcium-activated potassium channel subunit alpha-1 (Homo sapiens) + Leucine-rich repeat-containing protein 26 (Homo sapiens) (UniProt Q12791+Q2I0M4); assay: as above; settings: F380Y/Slo1WT/gamma1, at 30 µM
# R275C = assay: as above; settings: at 30 µM
# R275C/beta1 = assay: as above; settings: at 30 µM
# R275C/beta2Delta = assay: as above; settings: at 30 µM
# R275C/beta4 = assay: as above; settings: at 30 µM
# R275C/Slo1WT/beta2 = assay: as above; settings: at 30 µM
# [12] = LFS_MB_P medulloblastoma growth inhibition, cell-based, chromothripsis tumors, cisplatin or BGB combos (AID 1671449; in the data active = inhibition above about 80%;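 note: cells exposed for 96 hours; 0% = vehicle DMSO and 100% = killing by high DMSO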); settings: LFS_MB_P medulloblastoma cells
# [13] = HDN33 neuroblastoma growth inhibition, cell-based, chromothripsis tumors, cisplatin or BGB combos (AID 1671450; in the data active = inhibition above about 80%;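 note: cells exposed to compound for four days; 0% = vehicle DMSO and 100% = cell killing by high DMSO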); settings: HDN33 neuroblastoma cells, stronger effect = higher value
# [14] = HTB85 osteosarcoma cell growth inhibition, synergistic combos for chromothripsis tumors, BGB or cisplatin IC20 combos (AID 1671453; in the data active = inhibition above about 80%;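 note: cells exposed for 96 hours before readout; 0% = vehicle DMSO and 100% = high DMSO killing control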); settings: HTB85 osteosarcoma cells, drug combinations, stronger effect = higher value
# Chain of Calcium-activated potassium channel subunit alpha-1 (Homo sapiens) + Leucine-rich repeat-containing protein 26 (Homo sapiens) (Q2I0M4 whole entry, looked up, one chain of several): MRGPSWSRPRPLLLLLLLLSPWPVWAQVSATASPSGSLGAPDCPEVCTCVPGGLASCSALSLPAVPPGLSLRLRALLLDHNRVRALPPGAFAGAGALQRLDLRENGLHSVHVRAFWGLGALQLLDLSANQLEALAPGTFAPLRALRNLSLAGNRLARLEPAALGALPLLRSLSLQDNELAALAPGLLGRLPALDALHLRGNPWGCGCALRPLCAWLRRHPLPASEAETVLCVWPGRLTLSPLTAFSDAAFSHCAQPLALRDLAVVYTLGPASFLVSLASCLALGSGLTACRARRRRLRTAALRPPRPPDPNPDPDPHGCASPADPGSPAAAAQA
structure (smiles),measurement,setting,value
CCCCNc1cc(C(=O)O)cc(S(N)(=O)=O)c1Oc1ccccc1,inhibition,[1],4.16%
same,score,[2],1.19
same,cytochrome c release ratio,[3],1.53
same,inhibition of aggregation,[4],71.8%
same,glutamate uptake change,[5],-4.68%
same,fluorescence ratio,[6],1.02 (inactive)
same,inhibition,[7],-5.91% (inactive)
same,inhibition,[8],-2.76% (inactive)
same,fluorescence ratio,[9],0.97 (inactive)
same,z-score,[10],0.145 (inactive) and 0.39 (inactive) and 0.32 (inactive)
same,log fold change Tl+ flux,F380Y/beta4,-0.00421 (inactive)
same,log fold change Tl+ flux,[11],-0.0253 (inactive)
same,log fold change Tl+ flux,R275C,-0.00799 (inactive)
same,log fold change Tl+ flux,R275C/beta1,0.0319 (inactive)
same,log fold change Tl+ flux,R275C/beta2Delta,-0.0196 (inactive)
same,log fold change Tl+ flux,R275C/beta4,0.0225 (inactive)
same,log fold change Tl+ flux,R275C/Slo1WT/beta2,0.0333 (inactive)
NCCc1ccc(O)c(O)c1,inhibition,[1],12.5%
same,score,[2],1.44
same,cytochrome c release ratio,[3],0.92
same,inhibition of aggregation,[4],81.4%
same,glutamate uptake change,[5],17.9%
same,fluorescence ratio,[6],0.93 (inactive)
same,inhibition,[7],-5.91% (inactive)
same,inhibition,[8],-2% (inactive)
same,fluorescence ratio,[9],0.96 (inactive)
same,z-score,[10],-1.03 (inactive) and -1.31 (inactive)
same,log fold change Tl+ flux,F380Y/beta4,0.00195 (inactive)
same,log fold change Tl+ flux,[11],-0.0022 (inactive)
same,log fold change Tl+ flux,R275C,0.00996 (inactive)
same,log fold change Tl+ flux,R275C/beta1,-0.0871 (inactive)
same,log fold change Tl+ flux,R275C/beta2Delta,0.0238 (inactive)
same,log fold change Tl+ flux,R275C/beta4,0.0461 (inactive)
same,log fold change Tl+ flux,R275C/Slo1WT/beta2,0.00323 (inactive)
CCc1cc(C(N)=S)ccn1,inhibition,[1],13.5%
same,score,[2],1.02
same,cytochrome c release ratio,[3],1.06
same,inhibition of aggregation,[4],78.8%
same,glutamate uptake change,[5],15.8%
same,fluorescence ratio,[6],1.03 (inactive)
same,inhibition,[7],-4.09% (inactive)
same,inhibition,[8],-4.29% (inactive)
same,fluorescence ratio,[9],1.01 (inactive)
same,z-score,[10],0.725 (inactive)
same,log fold change Tl+ flux,F380Y/beta4,0.0197 (inactive)
same,log fold change Tl+ flux,[11],0.00124 (inactive)
same,log fold change Tl+ flux,R275C,0.0202 (inactive)
same,log fold change Tl+ flux,R275C/beta1,-0.00453 (inactive)
same,log fold change Tl+ flux,R275C/beta2Delta,-0.00222 (inactive)
same,log fold change Tl+ flux,R275C/beta4,0.0412 (inactive)
same,log fold change Tl+ flux,R275C/Slo1WT/beta2,0.00968 (inactive)
OC(Cn1cncn1)(Cn1cncn1)c1ccc(F)cc1F,inhibition,[1],-12.6%
same,score,[2],0.67
same,cytochrome c release ratio,[3],0.79
same,inhibition of aggregation,[4],0%
same,glutamate uptake change,[5],-9.51%
same,fluorescence ratio,[6],1.05 (inactive)
same,inhibition,[7],-3.18% (inactive)
same,inhibition,[8],-4.29% (inactive)
same,fluorescence ratio,[9],1.02 (inactive)
same,z-score,[10],1.3 (inactive) and 0.555 (inactive)
same,log fold change Tl+ flux,F380Y/beta4,0.0309 (inactive)
same,log fold change Tl+ flux,[11],-0.0185 (inactive)
same,log fold change Tl+ flux,R275C,0.0468 (inactive)
same,log fold change Tl+ flux,R275C/beta1,0.023 (inactive)
same,log fold change Tl+ flux,R275C/beta2Delta,0.0182 (inactive)
same,log fold change Tl+ flux,R275C/beta4,0.0436 (inactive)
same,log fold change Tl+ flux,R275C/Slo1WT/beta2,0.0134 (inactive)
CC12CC3CC(C)(C1)CC(N)(C3)C2,inhibition,[1],12.5%
same,score,[2],1.59
same,cytochrome c release ratio,[3],1.07
same,inhibition of aggregation,[4],35%
same,glutamate uptake change,[5],2.56%
same,fluorescence ratio,[6],1.02 (inactive)
same,inhibition,[7],-1.36% (inactive)
same,inhibition,[8],-0.48% (inactive)
same,fluorescence ratio,[9],1.02 (inactive)
same,z-score,[10],-0.41 (inactive) and 0.5 (inactive) and -0.635 (inactive)
same,log fold change Tl+ flux,F380Y/beta4,0.00566 (inactive)
same,log fold change Tl+ flux,[11],-0.0203 (inactive)
same,log fold change Tl+ flux,R275C,0.00266 (inactive)
same,log fold change Tl+ flux,R275C/beta1,-0.0595 (inactive)
same,log fold change Tl+ flux,R275C/beta2Delta,0.0488 (inactive)
same,log fold change Tl+ flux,R275C/beta4,0.0101 (inactive)
same,log fold change Tl+ flux,R275C/Slo1WT/beta2,-0.103 (inactive)
CC(C[N+](C)(C)C)OC(N)=O (stereo not drawn),inhibition,[1],18.5%
same,score,[2],1.26
same,cytochrome c release ratio,[3],0.92
same,inhibition of aggregation,[4],-22.2%
same,glutamate uptake change,[5],-0.67%
same,fluorescence ratio,[6],1.06 (inactive)
same,inhibition,[7],-3.18% (inactive)
same,inhibition,[8],-1.24% (inactive)
same,fluorescence ratio,[9],1.01 (inactive)
same,z-score,[10],-0.115 (inactive) and 0.415 (inactive) and 0.59 (inactive)
same,log fold change Tl+ flux,F380Y/beta4,0.00469 (inactive)
same,log fold change Tl+ flux,[11],0.00848 (inactive)
same,log fold change Tl+ flux,R275C,0.0156 (inactive)
same,log fold change Tl+ flux,R275C/beta1,0.0122 (inactive)
same,log fold change Tl+ flux,R275C/beta2Delta,0.00284 (inactive)
same,log fold change Tl+ flux,R275C/beta4,0.043 (inactive)
same,log fold change Tl+ flux,R275C/Slo1WT/beta2,0.0355 (inactive)
CC1=C(/C=C/C(C)=C/C=C/C(C)=C/C(=O)O)C(C)(C)CCC1,inhibition,[1],16%
same,score,[2],0.91
same,cytochrome c release ratio,[3],3.67
same,inhibition of aggregation,[4],19.4%
same,glutamate uptake change,[5],-29.4%
same,fluorescence ratio,[6],1.02 (inactive)
same,inhibition,[7],1.36% (inactive)
same,inhibition,[8],2.57% (inactive)
same,fluorescence ratio,[9],0.87 (inactive)
same,log fold change Tl+ flux,F380Y/beta4,0.0201 (inactive)
same,log fold change Tl+ flux,[11],0.0114 (inactive)
same,log fold change Tl+ flux,R275C,0.0107 (inactive)
same,log fold change Tl+ flux,R275C/beta1,0.0531 (inactive)
same,log fold change Tl+ flux,R275C/beta2Delta,0.0707 (inactive)
same,log fold change Tl+ flux,R275C/beta4,-0.0336 (inactive)
same,log fold change Tl+ flux,R275C/Slo1WT/beta2,-0.0605 (inactive)
COc1c(N2CCNC(C)C2)c(F)cc2c(=O)c(C(=O)O)cn(C3CC3)c12 (stereo not drawn),fluorescence ratio,[6],1.05 (inactive)
same,inhibition,[7],-8.64% (inactive)
same,inhibition,[8],-6.58% (inactive)
same,fluorescence ratio,[9],1.01 (inactive)
same,z-score,[10],0.695 (inactive) and -0.01 (inactive)
same,inhibition,"[12]; at 0.5 µM, stronger effect = higher value",-20.5% (inactive) and -4.2% (inactive)
same,inhibition,"[12]; measured here: combination with BGB IC20, at 0.005 µM",17.2% and 22.3%
same,inhibition,"[12]; measured here: combination with BGB IC40, at 0.005 µM",3.24% and -1.74%
same,inhibition,"[12]; measured here: combination with BGB IC40, at 0.05 µM",-33% and 5.75%
same,inhibition,"[12]; measured here: combination with cisplatin, at 0.5 µM, stronger effect = higher value",-33.3% and -6.41%
same,inhibition,"[12]; measured here: combination with cisplatin, at 5 µM, stronger effect = higher value",-5.09% and 4.8%
same,inhibition,"[13]; BGB combo, at 5 µM",-39.9% and 9.99%
same,inhibition,[13]; at 0.5 µM,-22% (inactive) and 8.9% (inactive)
same,inhibition,"[13]; cisplatin combo, at 5 µM",-25.7% and 17.8%
same,inhibition,"[13]; measured here: with BGB IC20 combination, at 0.5 µM",-19.2% and 9.8%
same,inhibition,"[13]; measured here: with cisplatin IC20 combination, at 0.5 µM",-37.3% and 8.47%
same,inhibition,"[13]; single agent, at 5 µM",-2.12% and 5.9%
same,inhibition,[14]; at 0.5 µM,-28.9% (inactive) and -4.45% (inactive)
same,inhibition,"[14]; measured here: with BGB IC20, at 0.5 µM",-22.5% and -1.96%
same,inhibition,"[14]; measured here: with BGB IC20, at 5 µM",-17.3% and -16.7%
same,inhibition,"[14]; measured here: with cisplatin IC20, at 0.5 µM",-35.1% and -12%
same,inhibition,"[14]; measured here: with cisplatin IC20, at 5 µM",-18.3% and -5.81%
same,inhibition,"[14]; single agent, at 5 µM",17.7% and -9.93%
same,log fold change Tl+ flux,F380Y/beta4,-0.0127 (inactive)
same,log fold change Tl+ flux,[11],0.0449 (inactive)
same,log fold change Tl+ flux,R275C,-0.0278 (inactive)
same,log fold change Tl+ flux,R275C/beta1,0.0168 (inactive)
same,log fold change Tl+ flux,R275C/beta2Delta,0.00178 (inactive)
same,log fold change Tl+ flux,R275C/beta4,-0.00176 (inactive)
same,log fold change Tl+ flux,R275C/Slo1WT/beta2,0.05 (inactive)
